Screening data: PubChem, National Center for Advancing Translational Sciences (NCATS)
A selection: hits, their analogues and other compounds. The true share with any hit is near 10%.
Sfp PPTase inh: Sfp phosphopantetheinyl transferase inhibition. Q9F4F7. Biochemical Sfp PPTase activity, qHTS. Potency, µM, without a hit: largest response in the series, negative = inhibition, actives largely listed as inhibitors. 3.5% of 310,000 active. AID 1490;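 note: the enzyme is Sfp with the accession as filed and its product quenches rhodamine fluorescence; potency is the fitted concentration of half-maximal effect; 0% = enzyme reaction without inhibitor and -100% = no enzyme wells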
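Fluorescence-quenching assay: 15 nM Sfp-PPTase preincubated 15 min at room temperature with compound, then 5 uM rhodamine-CoA and 12.5 uM BHQ-2-labelled YbbR peptide added. Fluorescence (ex 525/em 598 nm) read at start and after 30 min; difference gives rate.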
VDR inhibitor: inhibitors of human vitamin D receptor | VDR-SRC2-3 peptide fluorescence polarization, 2 h | Potency, µM, for the others: max response, negative = inhibition, most hits filed as inhibitors | 0.93% of 400,000 active; note: potency is the fitted concentration of half-maximal effect
Target sequence (P11473 whole entry, looked up): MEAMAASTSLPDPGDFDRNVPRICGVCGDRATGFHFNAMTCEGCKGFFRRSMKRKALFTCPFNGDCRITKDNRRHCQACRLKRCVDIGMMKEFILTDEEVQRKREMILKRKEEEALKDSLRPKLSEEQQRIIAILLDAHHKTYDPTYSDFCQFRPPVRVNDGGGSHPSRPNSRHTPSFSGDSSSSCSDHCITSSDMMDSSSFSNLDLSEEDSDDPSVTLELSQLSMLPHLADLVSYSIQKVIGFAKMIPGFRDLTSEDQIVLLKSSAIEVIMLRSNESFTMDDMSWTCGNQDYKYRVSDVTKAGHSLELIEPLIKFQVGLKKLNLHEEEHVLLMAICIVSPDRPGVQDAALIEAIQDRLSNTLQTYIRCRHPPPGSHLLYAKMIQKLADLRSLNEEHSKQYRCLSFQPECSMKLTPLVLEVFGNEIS
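After 23 nl compound addition and a short centrifugation, plates sat for 2 hours at ambient temperature; polarization of fluorescence then indicated loss of VDR binding to peptide SRC2-3.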
MmCpn inh: M. maripaludis TRiC chaperonin inhibition; AID 504842; Potency, µM (top dose mostly 76.9 µM), for the others: top-dose activity, negative = inhibition, usual class: inhibitors; purified Mm-Cpn ATPase, ADP Transcreener TR-FRET; 0.031% of 330,000 active; note: potency is the fitted concentration of half-maximal effect; nearly all actives have a fitted effect of over 80% in size
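Compound-treated chaperonin, 25 nM final, turns over 10 uM ATP at 37°C for 30 min following a 10 min preincubation; ADP generated competes with ADP-d2 for Eu-cryptate antibody, lowering FRET.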
G9a block: inhibitors of human histone lysine methyltransferase G9a. Q96KQ7. G9a H3K9 monomethylation, AlphaScreen, 2 h. Potency, µM (doses to about 102 µM), inactives show at the top dose activity, negative = inhibition, hits mostly inhibitors. 8.8% of 350,000 active. AID 504332; note: potency is the fitted concentration of half-maximal effect; nearly all actives have a fitted effect of over 75% in size
Target sequence (Q96KQ7 913-1193 limits assumed): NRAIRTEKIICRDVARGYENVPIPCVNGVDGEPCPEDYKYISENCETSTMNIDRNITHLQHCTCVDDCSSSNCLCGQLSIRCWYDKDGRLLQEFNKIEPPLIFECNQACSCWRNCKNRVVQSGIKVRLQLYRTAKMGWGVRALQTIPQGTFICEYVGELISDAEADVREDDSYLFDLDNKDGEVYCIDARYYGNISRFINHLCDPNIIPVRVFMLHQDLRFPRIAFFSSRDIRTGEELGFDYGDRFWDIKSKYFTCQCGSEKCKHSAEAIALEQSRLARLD
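Signal arises when biotinylated H3K9 peptide, once monomethylated, bridges streptavidin donor and antibody-captured acceptor beads. Enzyme at 20 nM was preincubated 15 min with test compounds; peptide 500 nM and SAM 20 uM then reacted for 2 h.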
PLK1 PBD block: PLK1 (human) polo-box domain binding inhibition; 2.8% of 360,000 active; Plk1 PBD binding of FITC phosphopeptide, fluorescence polarization; Potency, µM, without a hit: max response, negative = inhibition, actives largely listed as inhibitors; AID 720504; P53350; note: potency is the fitted concentration of half-maximal effect; series mostly up to about 57 µM; nearly all actives have a fitted effect of over 65% in size
CCT chaperon mod: modulators of cytosolic chaperonin (CCT/TRiC) activity; 0.3% of 360,000 active; purified chaperonin ATPase assay, HTRF ADP detection, 30 min; AID 651819; activity change, % (test concentration not listed), hits read low; in the data active = activity change below about -30%
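TRiC at 40 or 20 nM final (batch-dependent) in 30 mM Tris pH 7.4, 100 mM KCl, 5 mM MgCl2, 1 mM DTT, with compound at single 76 uM and 10 uM ATP, 30 min at 37 deg C. ADP detected by HTRF Transcreener, 665/615 ratio.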
Numbers without * were called inactive; ? = inconclusive; nt = no result shown; ! = not active in a repeat; [ ] = dose if it differs, or a comment. Unless noted, calls come from the whole dose curve; as a rule, active = well fitted curve in the direction sought with a large enough effect; inconclusive = small, poorly fitted or top-dose-only effect, or another doubt; inactive = no such curve, though single readings can be large; an effect the other way counts as inactive or inconclusive. Unless noted, % is set by controls: 0 for no effect and ±100 for the full control effect.

SMILES | Sfp PPTase inh | VDR inhibitor | MmCpn inh | G9a block | PLK1 PBD block | CCT chaperon mod
O=C(Nc1ccc(S(=O)(=O)Nc2cnc3ccccc3n2)cc1)c1ccc(Cl)cc1Cl | nt | -16% | nt | nt | -14% | -2
C=CCSc1nc2c(sc3nc(C)cc(C)c32)c(=O)[nH]1 | -23% | -20% | 1% | 45µM* | ? | -4
COc1ccccc1C(=O)COC(=O)CCCN=C1NS(=O)(=O)c2ccccc21 | nt | -16% | 0% | -24% | -11% | 1
Cc1c(NC(=O)OCCNC(=O)COc2c(Cl)cccc2Cl)sc(=S)n1C | -14% | -9% | 0% | ? | -15% | -5
Cc1ccc2c(c1)NC(=O)C(CC(=O)NC1CCCCC1C)O2 (stereo not given) | -4% | -9% | 3% | 45µM* | -17% | -1
O=c1[nH]c(=S)[nH]nc1Cc1ccccc1 | 2% | -22% | -4% | 40µM* | -8% | -8
CC1CC2C3CCC4=CC(=O)C=C[C@]4(C)[C@@]3(Cl)C(O)C[C@]2(C)C1(OC(=O)c1ccco1)C(=O)CCl (stereo not given in full) | 3% | 10% | nt | -4%[2.33 µM] | nt | nt
COc1ccc(-c2c(C)nn3c(-c4ccccc4)cc(-c4ccccc4)nc23)cc1 | nt | -1% | nt | ? | nt | nt
Cc1c(CCO)c(=O)n(-c2ccccc2)n1S(=O)(=O)c1c(Cl)cc(Cl)cc1Cl | 71µM* | 9% | 5% | -25%[0.0925 µM] | ? | 0
COc1ccccc1/C=C/c1nc(C#N)c(N2CCCCCC2)o1 | nt | 7% | nt | ? | nt | nt
CN(C)c1ncnc2ccc(-c3cccnc3)cc12 | 1% | ? | nt | 5%[0.501 µM] | nt | nt
Cc1ccc(N(CC(=O)NCc2ccco2)C(=O)CCC(=O)Nc2ccccn2)c(C)c1 | 21% | -8% | 1% | 22µM* | 0% | -3
CCNC(=O)CN1C(=O)NC2(CCOc3ccccc32)C1=O (stereo not given) | 4% | 13% | 0% | 18% | -16% | -3
Cc1cc(Cl)ccc1OC(C)C(=O)Nc1ccc(S(=O)(=O)Nc2cnc3ccccc3n2)cc1 (stereo not given) | 7% | -63% | -5% | ? | 21µM* | 0
O=C(/C=C/c1ccccc1)OCCCCN=C1NS(=O)(=O)c2ccccc21 | 5% | -1% | -10% | nt | 27µM* | 0
O=[N+]([O-])c1cc(Cl)cc(/C=N/Nc2nc3ccccc3s2)c1O | 0% | -20% | 0% | nt | 27µM* | 0
CCCCc1c(O)nc(SCCC(=O)O)[nH]c1=O | 1% | nt | 2% | 24%[12.7 µM] | nt | nt
O=[N+]([O-])c1ccc(N/N=C/c2sc(N3CCOCC3)nc2-c2ccccc2)c(S(=O)(=O)Nc2ccccc2Cl)c1 | 10% | -1% | 1% | 71µM* | ? | -1
COc1ccc(C2CC(c3ccccc3)=NN2C(=O)COC(=O)C2CC2)cc1 (stereo not given) | -5% | -11% | 1% | -42%[59 µM] | -11% | 1
Fc1ccc(CNc2ccc(N3CCN(Cc4ccccc4)CC3)cc2)cc1 | -17% | -2% | 2% | 13µM* | -17% | 0
O=c1[nH]c(-c2ccc3c(c2)OCO3)nc2c1sc(=S)n2-c1ccccc1 | 12% | 7% | -7% | -30% | -10% | 2
Cc1ccc2cc(C3CC(c4ccco4)=NN3S(=O)(=O)c3ccccc3)c(Cl)nc2c1 (stereo not given) | 19% | -2% | -1% | 50µM* | -7% | -7
CCSc1nc2ccccc2n1S(=O)(=O)c1ccccc1 | -11% | 5% | 0% | 50µM* | -9% | -2
O=C(Nc1ccc2c(c1)OCO2)N1CCN(Cc2ccco2)CC1 | 8% | -18% | 1% | -26% | -11% | -3
CCOc1ccc(CCNC(=O)CSc2n[nH]c(N)n2)cc1OCC | ? | -31% | 1% | 8.9µM* | ? | -4
SMILES | Sfp PPTase inh | VDR inhibitor | MmCpn inh | G9a block | PLK1 PBD block | CCT chaperon mod
CCOC(=O)N1CCN(CCC(=O)Nc2ccc(OC)cc2OC)CC1 | 30% | 9% | -1% | 13%[59 µM] | -6% | 1
Cc1cc(C(=O)COC(=O)C(C)NC(N)=O)c(C)n1Cc1ccco1 (stereo not given) | 7% | -1% | 0% | -34% | -14% | -1
C/C=C1\COC(C(=O)NCc2ccccc2)(C(F)(F)F)C=C1C=C1CCCCC1 (stereo not given) | -8% | 79µM*! | nt | nt | -14% | -1
Cc1cc(/C=C2/NC(=O)NC2=O)c(C)n1-c1ccncc1 | 17% | -4% | -6% | -35% | -5% | -3
CC1CCc2c(sc3nnn(CC(=O)Nc4ccccc4Cl)c(=O)c23)C1 (stereo not given) | nt | 4% | nt | 0%[59 µM] | nt | nt
CC(c1ccc(F)cc1)n1cc(C(=O)NCCN(C)C)nn1 (stereo not given) | 17% | -5% | 0% | 45µM* | -7% | -11
COc1ccc(-n2c(=O)c3c(c4cc(OC)ccc4n3C)n(Cc3c(F)cccc3Cl)c2=O)cc1 | nt | 25% | nt | ? | nt | nt
Cc1cc(OC(=O)c2c(F)cc(F)cc2F)nc(C)n1 | 22% | 10% | 1% | -25% | 21µM* | 0
O=C(NC(Cc1ccccc1)C(=O)NC(Cc1ccccc1)C(=O)O)c1ccccc1 (stereo not given) | -4% | -2% | -3% | 28µM* | -15% | -1
Cc1cccc(CNC(=O)c2sc3ncnc(N(C)C4CCCCC4)c3c2C)c1 | nt | 6% | nt | 4%[59 µM] | nt | nt
O=C(O)c1ccc(CN2C(=O)c3ccc(C(=O)O)cc3C2=O)cc1 | 8% | 7% | 0% | -11%[2.33 µM] | 7% | -3
CC1=C(C(=O)Nc2cccnc2)C(c2cccc(O)c2)n2nc(SCc3ccccc3)nc2N1 (stereo not given) | nt | 8% | nt | 7%[59 µM] | nt | nt
Cc1ccc(Cl)cc1N1CCN(C(=O)CSc2ccsc2[N+](=O)[O-])CC1 | -13% | -8% | -1% | 50µM* | -27% | -3
CC1CCCC2(C1)NC(=S)c1c(sc3c1CCCC3)N2 (stereo not given) | 6.3µM* | 40µM* | -7% | 8.9µM* | 5.3µM* | 3
CCOC(=O)NC1(NCc2ccccc2)Oc2ccccc2O1 | 50µM* | 14% | -4% | ? | 0% | -7
S=c1[nH]nc(C2CCCCC2)n1/N=C/C=C/c1ccccc1 | -2% | -10% | -2% | 10µM* | ? | 1
CCN(CC)Cc1cc2[nH]c3c4ccc(Cl)cc4ncc3c2cc1OC | -28% | -7% | -2% | 45µM* | -3% | 0
O=C(Oc1ccc(O)cc1)C12CC3CC(CC(C3)C1)C2 | -5% | -1% | 1% | 40µM* | -6% | -4
CCOC(=O)CCn1cc(F)c(=O)[nH]c1=O | 15% | -18% | 0% | 8% | -4% | 3
O=c1c(-c2ccc(Br)cc2)[n+]([O-])c2ccccc2n1OCc1ccccn1 | 0% | -17% | -3% | 22%[59 µM] | 24µM* | 0
N/C(=N\OC(=O)c1ccc(F)cc1)c1nonc1N | 25% | 6% | 2% | 20%[59 µM] | -18% | 2
